# aSyn yeast inh: qHTS of alpha-syn Inhibitors | hit rate 0.14% among 370,000 | Potency, µM (top dose mostly 46.1 µM), for inactives: top-dose growth rescue (activation), actives largely listed as activators | AID 652106, 2013 | Yeast expressing alpha-synuclein, growth rescue, BacTiter-Glo, 24 h; further: % of control where 0% means no effect; nearly all actives have a fitted effect of over 65% in size
#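 Galactose-induced alpha-syn yeast (OD600=0.02, raffinose-pregrown) + pinned cpd, 24 hr, 30 deg C; growth by BacTiter-Glo luminescence. Growth restoration scores as activation.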
# TDP-43 yeast inh: qHTS of TDP-43 Inhibitors | Potency, µM (top dose mostly 46.1 µM), without a hit: at the top dose growth rescue (activation), usual class: activators | AID 652104, 2013 | TDP-43 expressing yeast growth rescue, BacTiter-Glo, 24 h | hit rate 1.8% among 410,000; further: % of control where 0% means no effect; nearly all actives have a fitted effect of over 50% in size
#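 In this qHTS, compounds that restore growth of yeast expressing TDP-43 appear as activators. Cells (OD600=0.02, galactose medium, raffinose-pregrown) are incubated with compound 24 hr at 30 deg C and growth is quantified by BacTiter-Glo.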
# FUS suppressor: qHTS for Suppressors of FUS Proteinopathy: Primary screen using FUS-linked yeast assay; Potency, µM (top dose mostly 76.6 µM), actives largely listed as activators; hit rate 0.24% among 390,000; S. cerevisiae FUS-expressing, growth rescue, OD600, 24 h;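 further: plate controls were DMSO vehicle for no effect and reference control for full effect; nearly all actives have a fitted effect of over 55% in size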
#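 Galactose (2%) drives FUS expression in yeast precultured in raffinose; seeding density OD 0.005. Test compounds incubated 24hr at 30C and 99% humidity before absorbance at 600 nm was measured.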
# Abeta yeast res: qHTS for compounds that reverse cellular toxicity of Amyloid beta (A-beta) peptide in yeast: Primary Screen; yeast expressing A-beta42, growth rescue, OD600, 48 h; response scale: 0% DMSO, 100% iron-clioquinol control; hit rate 0.063% among 410,000; Potency, µM (top dose mostly 46.1 µM), actives largely listed as activators; further: nearly all actives have a fitted effect of over 55% in size
#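 Yeast growth medium received pinned compounds, then yeast cells expressing toxic A-beta were added; plates incubated at 30 C for 48 hr. Growth read as absorbance at 600 nm, normalized to DMSO and equimolar FeCl3 plus clioquinol controls.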
# PTAP TSG101 blk: qHTS Assay for Iinhibitors of HIV-1 Budding by Blocking the Interaction of PTAP/TSG101. Fluorescence polarization, FITC-PTAP peptide / Tsg101 binding. Potency, µM (top dose mostly 115 µM), inactives show top-dose activity change, negative = inhibition, actives largely listed as inhibitors. 340,000 tested, under 10 active; active means well fitted inhibition curve with a large enough effect in the main read-out, with a control signal flat, not every such curve was filed as active; inconclusive means small, poorly fitted or top-dose-only effect, or effect the other way, or a change in a side signal; inactive means no such curve, though single readings can be large or run the other way; further: % of control where 0% means no effect
# Target sequence (Q99816 whole entry, looked up): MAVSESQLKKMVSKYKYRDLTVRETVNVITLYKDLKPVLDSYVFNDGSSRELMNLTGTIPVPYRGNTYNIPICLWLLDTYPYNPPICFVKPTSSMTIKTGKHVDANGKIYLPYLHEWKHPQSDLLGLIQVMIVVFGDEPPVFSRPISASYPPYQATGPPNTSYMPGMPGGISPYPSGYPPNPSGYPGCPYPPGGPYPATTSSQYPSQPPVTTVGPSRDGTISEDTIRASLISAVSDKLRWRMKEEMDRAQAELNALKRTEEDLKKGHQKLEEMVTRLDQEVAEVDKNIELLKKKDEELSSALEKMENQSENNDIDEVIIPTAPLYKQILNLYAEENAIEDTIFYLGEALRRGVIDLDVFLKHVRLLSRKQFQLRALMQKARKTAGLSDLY
#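 Fluorescence anisotropy tracks displacement of a FITC-tagged PTAP peptide (50 nM) from the Tsg101 binding domain (10 uM), following a 20 min room-temperature incubation at pH 7.5.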
# * = called active by the depositor; i = inactive; ? = inconclusive; · = no result given; [ ] = dose if it differs, or a comment. The list is not random: actives were taken first. Their share in the collection is about 2.1%. Unless noted, the call rests on the fitted dose curve; in most records, active means well fitted curve in the direction sought with a large enough effect; inconclusive means small, poorly fitted or top-dose-only effect, or another doubt; inactive means no such curve, though single readings can be large; an effect the other way counts as inactive or inconclusive. Potency means the concentration at half of the fitted maximal effect.
SMILES,aSyn yeast inh,TDP-43 yeast inh,FUS suppressor,Abeta yeast res,PTAP TSG101 blk
COc1cccc(NC(=O)N(CCC(C)C)C2CCN(C(C)C)CC2)c1,·,12%,i,i,·
Cc1ccc(C2=NN(CC(=O)NC(C)c3ccccc3)C(=O)CC2)cc1 (centres undefined),·,46%,i,i,·
CC(C)(C)NC(=O)C(c1ccc(C#N)cc1)n1c(=O)c(-c2cc3ccccc3[nH]2)nc2ccccc21 (centres undefined),13µM*,26%,?,?,·
CC(C)CN1C(=O)/C(=C/c2cccs2)NC1=S,-23%,25µM*,i,i,-6%
CC1(C)CC(=O)C2=C(C1)Nc1cc3c(cc1C2c1ccc2c(c1)OCO2)OCO3 (centres undefined),10%,-8%,35µM*,i,1%
CCCS(=O)(=O)Nc1cc2c(cc1NCc1ccccc1)n(C)c(=O)n2C,·,9%,i,i,·
S=C(NCc1ccc2[nH]c3c(c2c1)CCCC3)Nc1ccccc1,?,18µM*,i,?,-6%
O=C(C[N+]1(CCO)CCOCC1)c1ccc(F)c2ccccc12,2%,·,·,·,·
CCOc1ccccc1C(=O)OCC(=O)Nc1nnc(-c2ccccc2)o1,?,22µM*,i,?,-1%
COC(CNC(=O)[C@H](Cc1c[nH]c2ccccc12)NC1(C(=O)NC2CCCCC2)CCCCC1)OC,·,·,i,·,·
CCOc1ccccc1NC(=O)c1cc2c(C)nn(-c3ccccc3)c2s1,·,·,i,·,·
CCCCCCCC(=O)N/N=C/c1ccc([N+](=O)[O-])o1,4%,20µM*,i,i,0%
COc1ccc(C(=O)Oc2ccc(/C=N/O)cc2)cc1,·,10µM*,i,i,-5%
OB(O)c1ccc(Br)cc1,-27%,·,·,·,·
O=C(c1cnn(-c2ccccc2)c1)c1cc(F)ccc1O,8%,10µM*,i,i,-2%
O=C(NCc1ccco1)c1cc2cc(Br)ccc2o1,-3%,22µM*,i,i,-3%
N#Cc1c(N)nc2c(c1-c1ccc3c(c1)OCO3)CCc1ccccc1-2,8%,32µM*,i,i,0%
CCOc1ccc(C(=O)Nc2ccc3nc(SCC(=O)N4CCc5ccccc54)sc3c2)cc1,·,19%,i,i,·
CC1Nc2ncnc(N3CCN(c4ccccc4)CC3)c2N(Cc2ccc(Cl)cc2)C1=O (centres undefined),?,?,20µM*,i,-7%
CCN1C(=O)[C@@H]2[C@@H](c3ccc(-c4ccccc4)cc3)N3CCC[C@@]3(C(=O)OC)[C@@H]2C1=O,11%,19%,i,i,2%
O=C(Nc1ccc(Br)cc1Cl)c1ccc(OCC2CCCO2)cc1 (centres undefined),0%,18µM*,i,i,-4%
COc1ccc(-c2nc3ccc(Cl)cn3c2Cc2cccc(Cl)c2)cc1OC,3%,35µM*,i,i,·
O=C(NCCc1ccc(Cl)cc1)c1ccc(CSCc2cccc(Cl)c2)o1,·,20µM*,i,i,·
COc1ccccc1C(=O)NC1CCCCCCC1,3%,18µM*,i,i,-4%
COc1cccc(C(=O)Nc2nnc(-c3cccs3)o2)c1,7%,0%,i,?,0%
SMILES,aSyn yeast inh,TDP-43 yeast inh,FUS suppressor,Abeta yeast res,PTAP TSG101 blk
CCOCCCNc1ncnc2c1cnn2-c1ccc(C)c(C)c1,·,11µM*,i,i,·
C[C@H](CO)N1C[C@H](C)[C@@H](CN(C)C(=O)Nc2ccc3c(c2)OCO3)Oc2c(NC(=O)Nc3ccc(C(F)(F)F)cc3)cccc2C1=O,-12%,4%,22µM*,i,-4%
CNC(=O)COC(=O)/C=C/c1nc2ccccc2s1,7%,16µM*,i,i,-3%
Cc1ccc(NC(=O)CCNS(=O)(=O)c2ccc3c(c2)CCCC(=O)N3)cc1,-1%,-1%,i,i,·
O=C(NNc1nc2cc3c(cc2s1)OCCO3)c1ccc(F)cc1,0%,10µM*,i,?,-2%
O=C1C2C3CCC(C3)C2C(=O)N1CNc1ccccc1 (centres undefined),4%,?,·,i,-2%
O=C(Nc1ccccc1)c1ccc(Br)o1,3%,?,i,i,-4%
COc1cc(CNC(=O)c2cc(-c3cc(Cl)ccc3C)n[nH]2)cc(OC)c1,18%,23%,?,i,·
CC(NC(=O)COC(=O)C1CCN(c2ccc(C(F)(F)F)cn2)CC1)c1ccccc1 (centres undefined),27%,-4%,i,i,·
O=C(Nc1ccc(Cl)cc1)c1ccc(OCC2CCCO2)cc1 (centres undefined),-9%,12%,i,i,1%
COc1ccc(N2CCCN(CC(=O)Nc3ccccc3C)CC2)cc1,·,·,i,·,·
COc1ccc(-c2nnc(SC)o2)c(OC)c1,1%,-18%[0.397 µM],i,i,-5%
CCN(C(=O)Cn1c(=O)n(-c2ccccc2)c(=O)c2ccc(C(=O)NCc3ccc4c(c3)OCO4)cc21)c1cccc(C)c1,·,7%,35µM*,i,·
C/C(=N\Nc1ccc([N+](=O)[O-])cc1)c1ccc(N)cc1,17%,?,·,i,-1%
COc1ccc(OCCCn2c(CCNC(=O)C3CCCCC3)nc3ccccc32)cc1,11%,·,·,·,·
COc1cc(-c2cc(OC)c3c(C)oc(C)c3c(=O)c2)ccc1OC(=O)c1ccccc1Cl,·,13%,13µM*,i,·
CCOC(=O)N1C(=O)[C@@](c2ccc(Cl)cc2)(C(C)C)N1C(=O)OCC,-27%,20µM*,i,i,-3%
CCc1cccc(NC(=O)C2CCN(C(=O)c3cnn(-c4ccccc4)c3-n3cccc3)CC2)c1,·,2%,?,i,·
O=S1(=O)CC2c3ccccc3CCN2CN1CCc1ccccc1 (centres undefined),·,·,i,·,·
COc1cccc(-c2cc(NC=O)c3ncc(-c4ccc(OC)c(OC)c4)n3c2)c1,-8%,?,?,i,·
CN(C)c1nc(Cl)nc(N(C#N)CCOc2ccccc2)n1,1%,11µM*,i,i,-7%
O=C1C(=C(c2ccccc2)N2CCOCC2)Cc2ccccc21,12%,13µM*,i,i,·
CCOC(=O)c1[nH]c2ccccc2c1NC(=O)c1cc(Cl)ccc1Cl,·,3%,i,i,·
O=C(OC12CCCN(C1)/C(=C/c1cccc(Cl)c1)C2)C1CCCC1 (centres undefined),·,·,i,·,·
CC(=O)Nc1ccc(/C=C/c2ccncc2)cc1,4%,·,·,·,·
COc1ccc(NC(=O)CSc2c3c(nc4ccc(Cl)cc24)CCCC3)cc1Cl,·,11µM*,i,i,·
O=C(CC(=O)c1cccs1)c1ccncc1,23%,-60%,i,i,-5%
COc1ccc(OC)c(-c2csc(NC(=O)Cc3ccccc3OC)n2)c1,-19%,10µM*,i,i,-1%
CCC(C)c1ccc(NC(=O)c2c([N+](=O)[O-])cnn2CC)cc1 (centres undefined),17%,20µM*,i,i,-1%

# Bioassay records (PubChem BioAssay)
